# Results reported in PubChem BioAssay (NCATS).
# “And” between values parts separate entries of the source, which are not always exact repeats. Identical values can stand only once. Values without a mark were called inactive. Inconclusive results are not listed. Where a call stands in place of a potency, no number is given. The source made the active and inactive calls. Unless noted, calls come from the whole dose curve; as a rule, active = well fitted curve in the direction sought with a large enough effect; inconclusive = small, poorly fitted or top-dose-only effect, or another doubt; inactive = no such curve, though single readings can be large; an effect the other way counts as inactive or inconclusive.
# Tests used:
# [1] = target: Luciferin 4-monooxygenase (Photinus pyralis) (UniProt P08659); experiment: Biochemical firefly luciferase enzyme assay for NPC (AID 624030);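 note: purified P. pyralis luciferase at 10 nM with luciferin and ATP substrate; nearly all actives have a fitted effect of over 70% in size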; conditions: purified P. pyralis luciferase, luminescence, 5 min; series mostly up to 58.6 µM
# Chain of Luciferin 4-monooxygenase (Photinus pyralis) (P08659 whole entry, looked up): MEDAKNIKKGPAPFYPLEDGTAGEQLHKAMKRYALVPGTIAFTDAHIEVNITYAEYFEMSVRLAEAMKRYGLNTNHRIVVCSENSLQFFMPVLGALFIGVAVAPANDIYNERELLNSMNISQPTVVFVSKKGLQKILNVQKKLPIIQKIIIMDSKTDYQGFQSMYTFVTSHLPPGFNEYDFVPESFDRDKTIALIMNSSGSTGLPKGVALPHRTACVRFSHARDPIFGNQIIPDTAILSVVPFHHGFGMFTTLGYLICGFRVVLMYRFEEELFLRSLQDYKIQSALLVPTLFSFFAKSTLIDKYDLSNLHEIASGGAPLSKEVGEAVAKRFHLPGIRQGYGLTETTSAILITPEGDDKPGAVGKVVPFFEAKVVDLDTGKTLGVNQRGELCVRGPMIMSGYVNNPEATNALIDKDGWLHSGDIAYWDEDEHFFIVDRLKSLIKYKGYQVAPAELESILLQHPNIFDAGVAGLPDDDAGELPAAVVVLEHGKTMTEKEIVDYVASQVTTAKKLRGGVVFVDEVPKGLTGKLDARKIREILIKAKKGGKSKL
# Procedure, shortened: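 Counter-screen for direct inhibition of the luciferase enzyme by approved-drug library compounds, run at 10 nM enzyme in 50 mM Tris acetate (final). Luminescence was read within 5 min of enzyme-buffer addition and normalized to PTC124 versus DMSO (0%).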
# [2] = S16 Schwann cell viability assay (CellTiter-Glo assay) (AID 624031); conditions: S16 rat Schwann cells viability, 24 h; series mostly up to 57.5 µM;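 note: cellular ATP luminescence as a viability measure; nearly all actives have a fitted effect of over 70% in size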
# Procedure, shortened: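 Native S16 rat Schwann cells in DMEM/10% FBS without phenol red were incubated overnight, then exposed to compounds for 24 h at 37 °C/5% CO2. Viability was read as ATP luminescence (CellTiter-Glo), normalized to no-cell wells and DMSO (0%).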
# [3] = S16 Schwann cell PMP22 intronic element firefly luciferase assay (AID 624032); conditions: S16 rat Schwann cells, PMP22 element FLuc, 24 h; series mostly up to 57.5 µM; note: nearly all actives have a fitted effect of over 30% in size
# Procedure, shortened: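 Rat S16 Schwann cells stably carrying a PMP22 intronic element-driven Fluc reporter were seeded overnight, then exposed to compounds for 24 h at 37 °C. Luminescence was normalized to PTC124 (positive control) and DMSO (0% activity).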
# [4] = S16 Schwann cell PMP22 intronic element beta-lactamase assay (AID 624044; calls by dose curve; note: nearly all actives have a fitted effect of over 15% in size); conditions: S16 rat Schwann cells, PMP22 element beta-lactamase FRET, 24 h; ratio activity, negative = inhibition: at 38.3 µM (top of the series) unless noted
# Procedure, shortened: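 Beta-lactamase reporter under a PMP22 intronic regulatory element in stable S16 rat Schwann cells; 24 h compound exposure. 460 nm blue signal normalized between DMSO (0%) and potassium clavulanate, with 535 nm FRET tracking viability; curves classed by r2 and response.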
# [5] = qHTS assay for small molecule agonists of the antioxidant response element (ARE) signaling pathway (AID 651741; active = well fitted activation curve with a large enough effect in the signal ratio; the % refers to the signal ratio; note: potency is the fitted concentration of half-maximal effect); conditions: HepG2 ARE-bla reporter, beta-lactamase FRET ratio, 16 h; series mostly up to 96 µM
# Procedure, shortened: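 Beta-lactamase reporter expression driven by the antioxidant response element in HepG2 cells was detected by fluorescence with LiveBLAzer B/G FRET substrate (2 h, room temperature) following 16 h compound treatment at 37 C.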
# [6] = qHTS assay for small molecule activators of the nuclear factor-kappa B (NF-kB) signaling pathway (AID 651749; active = well fitted activation curve with a large enough effect in the signal ratio; the % refers to the signal ratio); conditions: NF-kB-bla ME-180 cells, beta-lactamase FRET ratio, 16 h; active compounds read high
# Procedure, shortened: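 Beta-lactamase reporter expression, controlled by NF-kB response elements in ME-180 cells, was quantified fluorometrically via FRET disruption; cells at 2,000/well had been incubated with 23 nL test compound for 16 hr.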
# [7] = qHTS assay for environmental chemicals that activate the Aryl hydrocarbon Receptor (AhR) signaling pathway (AID 651777); conditions: 1A2-DRE human hepatoma cells, luciferase, 24 h; activation: active compounds read high; note: nearly all actives have a fitted effect of over 15% in size
# Procedure, shortened: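 Human hepatoma 1A2-DRE cells, stably carrying a dioxin response element and CYP1A2 promoter driving luciferase, were exposed to compounds for 24 hr at 37 C and 5% CO2. Luciferase signal was then read after 30 min One-Glo at room temperature.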
# [8] = target: Peroxisome proliferator-activated receptor alpha (Homo sapiens) (UniProt Q07869); experiment: qHTS assay for small molecule agonists of the peroxisome proliferator-activated receptor alpha (PPARalpha) signaling pathway (AID 651778); conditions: PathHunter PPARalpha complementation, chemiluminescence, 6 h; active compounds read high
# Chain of Peroxisome proliferator-activated receptor alpha (Homo sapiens) (Q07869 whole entry, looked up): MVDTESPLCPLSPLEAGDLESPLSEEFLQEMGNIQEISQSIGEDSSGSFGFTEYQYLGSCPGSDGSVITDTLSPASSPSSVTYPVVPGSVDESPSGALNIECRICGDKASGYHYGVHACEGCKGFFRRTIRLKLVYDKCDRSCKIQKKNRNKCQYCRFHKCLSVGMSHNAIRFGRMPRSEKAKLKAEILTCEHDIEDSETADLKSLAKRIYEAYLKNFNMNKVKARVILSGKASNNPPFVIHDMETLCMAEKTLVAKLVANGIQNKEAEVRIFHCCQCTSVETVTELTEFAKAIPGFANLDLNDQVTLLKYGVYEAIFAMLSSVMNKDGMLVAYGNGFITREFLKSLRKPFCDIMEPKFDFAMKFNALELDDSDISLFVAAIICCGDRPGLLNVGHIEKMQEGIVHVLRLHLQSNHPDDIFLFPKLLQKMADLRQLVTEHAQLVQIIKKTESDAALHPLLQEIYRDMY
# Procedure, shortened: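 Cells plated at 2,000/well and held overnight at 37 C, 5% CO2, then compound added by pin tool for 6 hr; after PathHunter detection reagent and 60 min at room temperature, chemiluminescence from enzyme complementation was read.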
# [9] = qHTS assay for small molecule disruptors of the mitochondrial membrane potential - 1 hr assay (AID 651754; calls by dose curve; note: nearly all actives have a fitted effect of over 35% in size); conditions: series mostly up to 92.2 µM
# Procedure, shortened: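 Read-out: dye fluorescence at 490 nm ex/535 nm em (monomers) and 540 nm ex/590 nm em (aggregates) in HepG2 cells. Compound exposure 1 hr at 37C, followed by 30 min dye loading.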
# [10] = qHTS assay for small molecule disruptors of the mitochondrial membrane potential - 5 hr assay (AID 651755; calls by dose curve; note: nearly all actives have a fitted effect of over 40% in size); conditions: JC-1-type ratio dye; series mostly up to 92.2 µM
# Procedure, shortened: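 Seed HepG2 overnight, add compound, incubate 5 hr at 37C and 5% CO2, stain 30 min with Mito-MPS, then measure monomer (490/535 nm) and aggregate (540/590 nm) fluorescence.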
# [11] = target: Tumor necrosis factor (Homo sapiens) (UniProt P01375); experiment: qHTS assay to identify small molecules that stimulate Tumor Necrosis Factor-alpha (TNF-alpha) secretion (AID 651757; active = well fitted curve in the direction sought with a large enough effect in the signal ratio; the % refers to the signal ratio); conditions: Human cells, HTRF 665/615 ratio; series mostly up to 92.2 µM
# Chain of Tumor necrosis factor (Homo sapiens) (P01375 whole entry, looked up): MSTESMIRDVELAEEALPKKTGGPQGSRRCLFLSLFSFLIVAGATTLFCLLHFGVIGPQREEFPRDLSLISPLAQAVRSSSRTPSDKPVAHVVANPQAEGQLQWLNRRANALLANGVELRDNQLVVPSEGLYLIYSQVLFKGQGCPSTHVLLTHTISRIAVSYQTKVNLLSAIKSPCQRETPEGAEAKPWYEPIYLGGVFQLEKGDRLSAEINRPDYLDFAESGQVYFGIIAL
# Procedure, shortened: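 THP-1 cells, 3000/well; compound 17 hrs, 37 C; add cryptate/XL665 anti-TNF-alpha antibody pair; 3 hr RT; TR-FRET (HTRF) read of secreted TNF-alpha. Quantitative HTS format.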
# [12] = target: Nuclear receptor ROR-gamma (Homo sapiens) (UniProt P51449); experiment: qHTS assay for small molecule antagonists of the retinoid-related orphan receptor gamma (ROR-gamma) signaling pathway (AID 651802); conditions: ROR-gamma antagonist cell reporter assay; series mostly up to 92.2 µM;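 note: CHO cells with doxycycline-induced ROR-gamma expression; luciferase reporter luminescence driven by ROR response element; nearly all actives have a fitted effect of over 60% in size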
# Chain of Nuclear receptor ROR-gamma (Homo sapiens) (P51449 whole entry, looked up): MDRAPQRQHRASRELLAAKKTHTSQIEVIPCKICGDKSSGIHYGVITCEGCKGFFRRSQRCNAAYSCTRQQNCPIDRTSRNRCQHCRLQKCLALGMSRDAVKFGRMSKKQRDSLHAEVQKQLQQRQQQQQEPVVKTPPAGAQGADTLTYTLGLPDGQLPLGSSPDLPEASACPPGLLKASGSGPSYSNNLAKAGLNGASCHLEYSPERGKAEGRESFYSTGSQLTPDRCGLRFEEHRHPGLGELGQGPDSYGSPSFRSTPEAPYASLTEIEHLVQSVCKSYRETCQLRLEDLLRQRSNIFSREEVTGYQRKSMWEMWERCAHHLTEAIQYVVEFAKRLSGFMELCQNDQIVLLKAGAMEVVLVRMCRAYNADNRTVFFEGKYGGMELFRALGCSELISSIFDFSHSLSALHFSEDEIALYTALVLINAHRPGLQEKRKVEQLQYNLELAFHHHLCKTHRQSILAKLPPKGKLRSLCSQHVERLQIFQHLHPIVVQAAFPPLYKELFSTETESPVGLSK
# Procedure, shortened: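 Luciferase read-out: ONE-Glo luminescence after 30 min at room temperature, following 16hr doxycycline induction at 37C, 5% CO2 of CHO cells with TET-inducible ROR and RORE-LUC reporter; decreased luminescence = reduced reporter activity.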
# [13] = qHTS assay to identify small molecules that stimulate interleukin-8 (IL-8) secretion (AID 651758; active = well fitted activation curve with a large enough effect in the signal ratio; the % refers to the signal ratio); conditions: HTRF ratio (665/615); series mostly up to 92.2 µM
# Procedure, shortened: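 Quantitative HTS in THP-1 monocytic cells at 2000 cells per well, with 16 hrs compound incubation at 37 C. IL-8 in the medium was then quantified by HTRF immunoassay, read after 1-3 hrs at room temperature.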
smiles,measurement,setting,value
O=C(O)CC/C=C\CC[C@@H]1[C@@H](N2CCCCC2)[C@@H](O)C[C@@H]1OCc1ccc(-c2ccccc2)cc1,Potency,[1],inactive
same,Potency,[2],inactive
same,Potency,[3],inactive
same,"ratio activity, negative = inhibition",[4],-1.41%
O=[N+]([O-])c1c(Cl)cccc1-c1c[nH]cc1Cl,Potency,[1],inactive
same,Potency,[2],inactive
same,Potency,[3],inactive
same,"ratio activity, negative = inhibition",[4],-0.605%
Cc1cc2nc3c(=O)[nH]c(=O)nc-3n(C[C@H](O)[C@H](O)[C@H](O)COP(=O)(O)OP(=O)(O)OC[C@H]3O[C@@H](n4cnc5c(N)ncnc54)[C@H](O)[C@@H]3O)c2cc1C,Potency,[1],inactive
same,Potency,[2],inactive
same,Potency,[3],inactive
same,"ratio activity, negative = inhibition",[4],-42.7%
CCC(C(=O)NC(N)=O)c1ccccc1 (configuration not stated),Potency,[1],inactive
same,Potency,[2],inactive
same,Potency,[3],inactive
same,"ratio activity, negative = inhibition",[4],8.54%
CCc1ccc(S(=O)(=O)O)cc1,Potency,[1],inactive
same,Potency,[2],inactive
same,Potency,[3],inactive
same,"ratio activity, negative = inhibition",[4],-9.66%
Cc1cccc(C)c1NC(=O)NC1=CCCN1C,Potency,[1],inactive
same,Potency,[2],inactive
same,Potency,[3],inactive
same,"ratio activity, negative = inhibition",[4],3.11%
O=P(O)(O)OP(=O)(O)OP(=O)(O)O,Potency,[1],inactive
same,Potency,[2],inactive
same,Potency,[3],inactive
same,"ratio activity, negative = inhibition",[4],-5.37%
NCCO/C=C/[C@H](N)C(=O)O,Potency,[1],inactive
same,Potency,[2],inactive
same,Potency,[3],inactive
same,"ratio activity, negative = inhibition",[4],0.236%
same,Potency,[5],inactive
same,activation,[6],-5.26%
same,activation,[7],1.28%
same,max response,[8],2.79%
CC/C(=C(/CC)c1ccc(OP(=O)(O)O)cc1)c1ccc(OP(=O)(O)O)cc1,Potency,[1],inactive
same,Potency,[2],inactive
same,Potency,[3],inactive
same,"ratio activity, negative = inhibition",[4],2.34%
O=C(OC1C[C@@H]2CC3C[C@H](C1)N2CC3=O)c1c[nH]c2ccccc12 (some centres not stated),Potency,[1],inactive
same,Potency,[2],inactive
same,Potency,[3],inactive
same,"ratio activity, negative = inhibition",[4],-0.0634%
O=C(O)Cc1nn(Cc2ccc(Br)cc2F)c(=O)c2ccccc12,Potency,[1],inactive
same,Potency,[2],inactive
same,Potency,[3],inactive
same,"ratio activity, negative = inhibition",[4],3.04%
OC/C=C/c1ccccc1,Potency,[1],inactive
same,Potency,[2],inactive
same,Potency,[3],inactive
same,"ratio activity, negative = inhibition",[4],-1.9%
CC(=O)Oc1cc(C(F)(F)F)ccc1C(=O)O,Potency,[1],inactive
same,Potency,[2],inactive
same,Potency,[3],inactive
same,"ratio activity, negative = inhibition",[4],-5.78% [at 17.1 µM]
CCCCCCOC(=O)c1cccnc1,Potency,[1],inactive
same,Potency,[2],inactive
same,Potency,[3],inactive
same,"ratio activity, negative = inhibition",[4],2.38%
Cc1ncc(COP(=O)(O)O)c(CN)c1O,Potency,[1],inactive
same,Potency,[2],inactive
same,Potency,[3],inactive
same,"ratio activity, negative = inhibition",[4],-0.583%
OCCCNc1ccccc1,Potency,[1],inactive
same,Potency,[2],inactive
same,Potency,[3],inactive
same,"ratio activity, negative = inhibition",[4],0.736%
O=C1c2ccccc2C(=O)C1c1ccc(F)cc1,Potency,[1],inactive
same,Potency,[2],inactive
same,Potency,[3],inactive
same,"ratio activity, negative = inhibition",[4],2.55%
CC1=CC(=O)NS(=O)(=O)O1,Potency,[1],inactive
same,Potency,[2],inactive
same,Potency,[3],inactive
same,"ratio activity, negative = inhibition",[4],1.96%
same,Potency,[5],inactive
same,activation,[6],-0.0661% and 0.935%
same,Potency,[9],inactive
same,Potency,[10],inactive
same,Potency,[11],inactive
same,activation,[7],-1.78% and 1.57%
same,max response,[8],-1.04% and -0.299%
same,Potency,[12],inactive
O=P(O)(O)O,Potency,[1],inactive
same,Potency,[2],inactive
same,Potency,[3],inactive
same,"ratio activity, negative = inhibition",[4],2.1%
same,Potency,[5],inactive
same,activation,[6],-0.144%
same,Potency,[9],inactive
same,Potency,[10],inactive
same,Potency,[11],inactive
same,activation,[7],-1.09%
same,max response,[8],-4.49%
same,Potency,[12],inactive
CC(=O)Oc1cccc2c1C(=O)c1c(OC(C)=O)cc(C(=O)O)cc1C2=O,Potency,[1],inactive
same,Potency,[2],inactive
same,Potency,[3],inactive
same,"ratio activity, negative = inhibition",[4],0.316%
CCCCCCCCCCCC(=O)OCC(O)CO (configuration not stated),Potency,[1],inactive
same,Potency,[2],inactive
same,Potency,[3],inactive
same,"ratio activity, negative = inhibition",[4],1%
CC(C)CCC[C@@H](C)[C@H]1CC[C@H]2[C@@H]3CC=C4C[C@@H](O)CC[C@]4(C)[C@H]3CC[C@]12C,Potency,[1],inactive
same,Potency,[2],inactive
same,Potency,[3],inactive
same,"ratio activity, negative = inhibition",[4],7.26%
same,Potency,[5],54.5 µM (active)
same,activation,[6],0.0919%
same,activation,[7],-1.61%
same,max response,[8],-0.612%
CC(C)c1nc(N(C)S(C)(=O)=O)nc(-c2ccc(F)cc2)c1/C=C/C(O)CC(O)CC(=O)O (configuration not stated),Potency,[1],inactive
same,Potency,[2],inactive
same,Potency,[3],inactive
same,"ratio activity, negative = inhibition",[4],3.3%
CC1=CCC2CC1C2(C)C (configuration not stated),Potency,[1],inactive
same,Potency,[2],inactive
same,Potency,[3],inactive
same,"ratio activity, negative = inhibition",[4],2.01%
same,Potency,[5],inactive
same,activation,[6],-0.174%
same,Potency,[9],inactive
same,Potency,[10],inactive
same,Potency,[11],inactive
same,Potency,[13],inactive
same,activation,[7],1.2%
same,max response,[8],-6.44%
same,Potency,[12],inactive
Cc1ncc[nH]1,Potency,[1],inactive
same,Potency,[2],inactive
same,Potency,[3],inactive
same,"ratio activity, negative = inhibition",[4],-0.768%
same,Potency,[5],inactive
same,activation,[6],0.166%
same,Potency,[9],inactive
same,Potency,[10],inactive
same,Potency,[11],inactive
same,Potency,[13],inactive
same,activation,[7],0.165%
same,max response,[8],-1.93%
same,Potency,[12],inactive
